# PKM2 act: activators of human pyruvate kinase M2; P14618; purified PKM2, Kinase-Glo ATP luminescence, activation; response scale: 0% is enzyme alone, no compound; Potency, µM (doses to about 57.5 µM), usual class: activators; 260,000 tested, 0.34% active; note: nearly all actives have a fitted effect of over 55% in size
#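 Purified hPK-M2 (>95% pure) converted ADP (0.1 mM final) to ATP with 0.5 mM PEP in 50 mM imidazole pH7.2, KCl, MgCl2, Tween 20, BSA; 1 h at room temperature. ATP detected by Kinase-Glo luminescence.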
# Vif-A3G inh: inhibitors of Vif-APOBEC3G interaction; Q9HC16; HeLa A3G-eYFP + Vif (tagged APOBEC3G with the HIV-1 protein that degrades it), YFP fluorescence, overnight; Potency, µM (doses to about 46.1 µM), usual class: inhibitors; 410,000 tested, 0.076% active; note: nearly all actives have a fitted effect of over 60% in size
#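 HeLa cells stably expressing Vif and C-terminally eYFP-tagged A3G, seeded overnight at 37 deg C, then exposed to compound by pintool overnight at 37 deg C. Rise in yellow fluorescence (Ex 488/Em 500-530, Acumen) marks blocked Vif-driven A3G degradation.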
# GCN5L2 inh: blocks human GCN5L2 histone acetyltransferase. GCN5L2 HAT assay, ThioGlo1 CoA-SH fluorescence. Potency, µM (doses to about 58.9 µM), usual class: inhibitors. 390,000 tested, 0.21% active. AID 504327
# Target sequence (Q92830 whole entry, looked up): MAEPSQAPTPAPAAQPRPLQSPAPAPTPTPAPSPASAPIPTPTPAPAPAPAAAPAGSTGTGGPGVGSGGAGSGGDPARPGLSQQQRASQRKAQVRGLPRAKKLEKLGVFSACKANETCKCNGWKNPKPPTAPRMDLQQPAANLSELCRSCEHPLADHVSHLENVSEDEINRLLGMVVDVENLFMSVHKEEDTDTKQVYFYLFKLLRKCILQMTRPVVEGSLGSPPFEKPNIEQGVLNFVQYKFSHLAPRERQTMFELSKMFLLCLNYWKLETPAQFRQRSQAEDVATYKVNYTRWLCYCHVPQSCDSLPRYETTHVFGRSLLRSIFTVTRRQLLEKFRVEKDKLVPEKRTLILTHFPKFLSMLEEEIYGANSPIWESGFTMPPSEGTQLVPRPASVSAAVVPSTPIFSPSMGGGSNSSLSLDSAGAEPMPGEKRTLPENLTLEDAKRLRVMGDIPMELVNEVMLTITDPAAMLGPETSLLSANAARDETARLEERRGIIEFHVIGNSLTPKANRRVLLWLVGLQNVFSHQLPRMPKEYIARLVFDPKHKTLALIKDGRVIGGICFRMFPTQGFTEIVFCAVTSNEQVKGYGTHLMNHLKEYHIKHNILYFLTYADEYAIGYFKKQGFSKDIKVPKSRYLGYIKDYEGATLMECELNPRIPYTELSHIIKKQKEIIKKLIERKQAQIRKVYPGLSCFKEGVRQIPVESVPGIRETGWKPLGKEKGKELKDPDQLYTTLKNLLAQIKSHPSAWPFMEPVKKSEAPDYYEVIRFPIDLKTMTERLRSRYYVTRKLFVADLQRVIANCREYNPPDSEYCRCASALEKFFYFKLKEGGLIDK
#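 Compounds, pin-transferred from DMSO stocks, meet 20nM GCN5L2 for 15 min before the reaction begins with H3(1-25) peptide (75uM) and acetyl-CoA (70uM). Thiol-reactive ThioGlo1 reports CoA release over 20 min at room temperature.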
# IL-2 act: activates IL-2 in a cell-based reporter assay. AID 652025. IL-2 activation reporter assay, cell-based qHTS; stimulated with anti-CD3/CD4/CD28 beads; in transgenic mouse T cells. activation, % (series mostly up to about 46 µM). 360,000 tested, 0.065% active; in the data active = activation above about 50%; inconclusive = mostly about 30% to 49%
#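 Unstimulated transgenic mouse T cells preincubated 60 min with compound, then stimulated with anti-CD3/anti-CD4-coated beads plus anti-CD28 for 18 h at 37 degrees C. IL-2 response read as EGFP and DsRed fluorescence by plate cytometry.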
# Vif-APOBEC3F blk: inhibitors of Vif-A3F interaction; HeLa A3F-eYFP + Vif (tagged APOBEC3F with the HIV-1 protein that degrades it), YFP fluorescence increase; Potency, µM (doses to about 46.1 µM); 390,000 tested, 0.2% active; AID 602313; note: nearly all actives have a fitted effect of over 65% in size
#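 Fluorescence increase (Ex 488/Em 500-530) after overnight compound treatment at 37 deg C flags inhibition of Vif-driven A3F-eYFP loss in stable HeLa A3F-eYFP/Vif cells seeded overnight beforehand.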
# GoLoco inh red: RGS12 GoLoco-Gai1 interaction inhibition; P63096; Gai1:RGS12 GoLoco peptide FP, rhodamine, 10 min; Potency, µM (top dose mostly 61.6 µM), actives largely listed as inhibitors; 230,000 tested, 0.44% active; AID 880; active = well fitted inhibition curve with a large enough effect, not every such curve was filed as active; inactive = no such curve, though single readings can be large or run the other way; note: nearly all actives have a fitted effect of over 30% in size
# Hits are given with their value; n = inactive; u = inconclusive; x = no result shown; ! = not active in a repeat. An excerpt weighted towards active compounds, which were near 0.77% of everything screened. Unless noted, calls come from the whole dose curve; as a rule, active = well fitted curve in the direction sought with a large enough effect; inconclusive = small, poorly fitted or top-dose-only effect, or another doubt; inactive = no such curve, though single readings can be large; an effect the other way counts as inactive or inconclusive.
SMILES,PKM2 act,Vif-A3G inh,GCN5L2 inh,IL-2 act,Vif-APOBEC3F blk,GoLoco inh red
CC(C)(C#N)NC(=O)C(=O)c1c(-c2ccccc2)cc2ccccn12,n,n,n,n,n,n
CN(C)S(=O)(=O)c1cccc(NC(=O)CNc2cccc(S(=O)(=O)N3CCCCC3)c2)c1,x,n,x,n,n,x
Nc1c(C(=O)Nc2cccc(Cl)c2Cl)sc2nc(-c3cccnc3)ccc12,n,n,n,n,u,n
COc1ccc(C(=O)Nc2ccccc2)cc1[N+](=O)[O-],x,x,x,x,x,n
C[N+](C)(C)CCC(=O)c1cccc2ccccc12,x,x,u,x,x,25.1µM!
O=C(COC(=O)C1CCN(S(=O)(=O)c2ccccc2C(F)(F)F)CC1)NCc1ccc(F)cc1,n,n,n,n,n,n
Cc1ccc(-n2c(=O)[nH]c3c(C(N)=O)nc(-c4ccc(C)o4)nc32)cc1,14µM,n,n,n,n,n
Cc1c(OC(=O)c2ccc([N+](=O)[O-])cc2)c2c(c[n+]1C)COC(C)(C)OC2,n,n,n,n,n,12.6µM
CSc1ccc(C2NC(=O)c3ccccc3N2)cc1 (centres undefined),x,10µM,x,n,n,x
COc1cccc(/C=N/NC(=O)c2cc3c(OC)c(OC)ccc3[nH]2)c1OC,n,3.98µM,n,n,n,n
O=[N+]([O-])c1ccc(NN=Cc2ccccc2O)nc1,x,u,x,n,u,x
COc1ccccc1NC(=O)c1ccc(NC(=O)CSc2ncccn2)cc1,n,n,n,n,n,n
COc1ccc(C(=O)Nc2cc(C(=O)c3ccccc3)c(C)oc2=O)cc1,u,n,n,n,n,n
O=C(CO/N=C/c1ccc(Cl)cc1Cl)NNC(=O)c1cccc(Cl)c1,n,n,n,n,n,n
O=[N+]([O-])c1ccc(N/N=C\c2cccn2-c2ccccc2)nc1,n,11.2µM,n,n,u,n
COc1cc(NC(=O)c2ccc(C)c([N+](=O)[O-])c2)ccc1NC(=O)c1ccco1,n,x,n,x,x,n
Cc1ccc(NC(=O)c2ccc(NCc3ccco3)c([N+](=O)[O-])c2)cc1Cl,n,u,n,n,8.9µM,n
COc1ccccc1NC(=S)N(CCc1nc2cc(C)c(C)cc2[nH]1)Cc1cccnc1,n,n,n,n,n,n
CCC(C)Nc1ccc(NC(C)CC)cc1 (centres undefined),x,n,n,n,n,31.6µM
COC(=O)c1cc(=O)c(O)c2c(O)c(O)ccc2c1,x,x,n,x,x,2.82µM
COc1ccc(C(=O)C(C)[n+]2ccc(C)c3ccccc32)cc1[N+](=O)[O-] (centres undefined),n,5.6µM,n,n,u,x
Cc1ccccc1OCc1nnc2c3cnn(C)c3ncn12,28.2µM,n,n,n,n,n
COc1ccccc1/C=N/NC(=O)c1cc2c(OC)c(OC)ccc2[nH]1,x,u,n,n,n,x
CN1CCN(c2ccccc2NC(=O)c2ccc(Br)o2)CC1,n,n,n,n,n,n
CC(C)n1c(=O)[nH][nH]c1=S,n,n,14.1µM,n,n,n
SMILES,PKM2 act,Vif-A3G inh,GCN5L2 inh,IL-2 act,Vif-APOBEC3F blk,GoLoco inh red
O=C(O)c1ccc(Nc2cc(Cl)c3nonc3c2[N+](=O)[O-])cc1,x,n,n,n,n,14.1µM
Cn1c(C(N)=O)cnc1Sc1ncc(C(F)(F)F)cc1Cl,n,n,n,n,n,n
O=C(NCCc1cccs1)c1ccc(Cl)c(Cl)c1,n,n,n,n,2.5µM,n
COc1ccc(S(=O)(=O)N2CCOCC2)cc1NC(=O)CO/N=C/c1ccccc1OC(F)F,n,n,n,n,n,n
CC1=CC2=NC(=O)/C(=C\c3ccc(-c4cccc(Cl)c4)o3)C(=N)N2O1,n,u,n,u,u,n
COc1ccc(S(=O)(=O)Nc2ccc3c(c2)OCO3)cc1,25.1µM,n,n,n,n,n
Fc1ccc2nc3[nH]c4ccccc4c3nc2c1,n,1.41µM,n,n,u,n
NC(=O)c1ccc(NCCc2cccs2)cc1,x,n,x,n,x,x
